Results filed as inconclusive are left out. A call without a number means that no potency is given here. The source holds several records for some structures; these can differ, active in one and inactive in another. Calls of active or inactive are those of the source. Calls follow the shape of the full dose curve.
Assay: p53 small molecule agonists, cell-based qHTS assay with human liver microsomes: qHTS cell viability counter screen (AID 1963579); also: nearly all actives have a fitted effect of over 45% in size
Settings: p53RE-bla HCT-116 viability, ATP luminescence, 16 h, HLM; series mostly up to 66 µM
Text: National Center for Advancing Translational Sciences [NCATS]
Division of Preclinical Innovation [DPI]
U.S. Environmental Protection Agency [EPA]
National Institutes of Environmental Health Sciences [NIEHS]
National Toxicology Program [NTP]
U.S. Food and Drug Administration [FDA]
p53, a tumor suppressor protein, is activated following cellular insult, including DNA damage and other cellular stresses. The activation of p53 regulates cell fate by inducing DNA repair, cell cycle arrest, apoptosis, or cellular senescence. The activation of p53, therefore, is a good indicator of DNA damage and other cellular stresses. […] The activation of the reporter gene under culture conditions can be detected by fluorescence intensity. This cell line was used to screen the Tox21 10K compound library in the condition of presence of human liver microsomes and to identify agonists that activate the p53 signaling pathway after in vitro metabolic activation (Ooka et al., Archive of Toxicology 96:1975-1987, 2022).
Tox21 Assay Protocol Summary:
The p53RE-bla cells were dispensed at 4,000cells/3ul/well in 1536-well black-clear bottom plates. After the assay plates were incubated at 37 C, 5% CO2 incubator for 5 hours, 23 nL of compounds dissolved in DMSO, positive controls or DMSO only was transferred to the assay plate. Following compound addition, 3 uL of human liver microsomes (XenoTech, Kansas City, KS) at final concentration of 0.5 mg/mL and 1uL of B-Nicotinamide adenine dinucleotide 2'-phosphate (NADPH) at final concentration of 0.5 mg/mL were transferred to the assay plate. The plates were incubated at 37 C for 16 hours. 1 uL of LiveBLAzer detection mixture was added to each well and the plates were incubated at room temperature in the dark for 2 h. Fluorescence intensity at 460 and 530 nm emission and 405 nm excitation were measured by an Envision plate reader. For cell viability readout that measures cytotoxicity, 4 ul/well of CellTiter-Glo reagent was added into the assay plates using a Flying Reagent Dispenser. After 30 min incubation at room temperature, the luminescence intensity in the plates was measured using a ViewLux plate reader.
Potency is read from the fitted curve at half-maximal effect.

| SMILES | Potency | activity change, negative = cytotoxicity |
| --- | --- | --- |
| CC(COC(=O)c1ccccc1)OC(=O)c1ccccc1 (stereo not given) | inactive |  |
| CCCCC(CC)CCC(CC(C)C)OS(=O)(=O)O (stereo not given) | inactive |  |
| COc1cc(N)c(Cl)cc1C(=O)NC1CCN(Cc2ccccc2)CC1 | inactive |  |
| COc1ccc(N)c(C)c1 | inactive |  |
| O=C(O)CCCCCC(=O)O | inactive |  |
| CCCCCCCOC(=O)c1ccccc1C(=O)OCCCCCCC | inactive |  |
| O=C1CCN(c2ccccc2)N1 | inactive |  |
| CC(C)(C)NC(N)=O | inactive |  |
| CC(=O)c1ccc2c(c1)CCCC2 | inactive |  |
| N#CC1(O)CCCCC1 | inactive |  |
| NS(=O)(=O)c1cc2c(cc1Cl)NC(CC1CCCC1)NS2(=O)=O (stereo not given) | inactive |  |
| CCCOC(=O)C(C)O (stereo not given) | inactive |  |
| CCC(C)(C)CC | inactive |  |
| CC1=CC[C@@H]2C[C@H]1C2(C)C |  | -2.33% [at 13.5 µM] (inactive) |
| Cc1cccc(C)c1NC(=O)CC12CCCN1CCC2 | inactive |  |
| C[C@@H]1CCC[C@H](C)N1 | inactive |  |
| Nc1ncnc2c1ncn2[C@@H]1O[C@H](COP(=O)(O)O)[C@@H](O)[C@H]1O | inactive |  |
| CC(=O)N1CCN(c2ccc(O)cc2)CC1 | inactive |  |
| CC(C)=CCCC(C)O (stereo not given) | inactive |  |
| c1ccc(CNc2ncnc3c2ncn3C2CCCCO2)cc1 (stereo not given) | inactive |  |

| SMILES | Potency | activity change, negative = cytotoxicity |
| --- | --- | --- |
| Cc1ccc(O)c([N+](=O)[O-])c1 | inactive |  |
| Brc1cc(Br)cc(Br)c1 | inactive |  |
| CO[Si](CCCNCCNCCN)(OC)OC | inactive |  |
| O=C(O)c1ccc([N+](=O)[O-])cc1 | inactive |  |
| CCCCCCCCOCCC#N | inactive |  |
| O=C(c1ccccc1)c1ccccc1O | inactive |  |
| CC(=O)SC[C@@H](C)C(=O)N1CCC[C@H]1C(=O)N[C@@H](Cc1ccccc1)C(=O)O | inactive |  |
| CC(C)CC(O)Cc1ccccc1 (stereo not given) | inactive |  |
| O=[Si]=O | inactive |  |
| O=P(O)(OCc1ccccc1)OCc1ccccc1 | inactive |  |
| NCCOCCN | inactive |  |
| CCCCCC/C=C/C(=O)OC | inactive |  |
| OC/C=C/CO | inactive |  |
| CCCOCCOCCO | inactive |  |
| CCc1ccc(C)nc1 | inactive |  |
| CCOC(=O)CN1CCCC1=O | inactive |  |
| NNc1nncc2ccccc12 | 32.4 µM (active) | -0.157% [at 13.5 µM] (inactive) |
| C1CSCCS1 | inactive |  |
| O=Cc1ccc(F)cc1 | inactive |  |

Reference: PubChem BioAssay (Tox21)
